Experimental data taken from PubChem BioAssay (NCI).
The panel holds about 83,000 compounds, 20% with a hit somewhere; the sample as a whole holds those more often.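 For each line, cells grew in 96-well plates with the test compound present at a single concentration for 48 hours.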 The source made the active and inactive calls. How the source made its calls: active means growth percent below 10; inactive means the rest.

Experiments:
Assay in all cases: NCI-60 one-dose screen, 48 h (100 = growth as untreated, 0 = no growth, -100 = all killed)
Details in all cases: 10 µM unless noted
MOLT-4 leukemia = system: MOLT-4 leukemia
SR leukemia = system: SR leukemia
RPMI-8226 leukemia = system: RPMI-8226 leukemia
OVCAR-8 ovarian = system: OVCAR-8 ovarian
OVCAR-5 ovarian = system: OVCAR-5 ovarian
OVCAR-4 ovarian = system: OVCAR-4 ovarian
SK-OV-3 ovarian = system: SK-OV-3 ovarian
IGROV1 ovarian = system: IGROV1 ovarian
OVCAR-3 ovarian = system: OVCAR-3 ovarian
HS 578T breast = system: HS 578T breast
NCI/ADR-RES ovarian = system: NCI/ADR-RES ovarian
T-47D breast = system: T-47D breast
BT-549 breast = system: BT-549 breast
MDA-MB-435 melanoma = system: MDA-MB-435 melanoma
SW-620 colon = system: SW-620 colon
MCF7 breast = system: MCF7 breast
HCT-116 colon = system: HCT-116 colon
HCC-2998 colon = system: HCC-2998 colon
KM12 colon = system: KM12 colon

Measured: growth

COC(=O)[C@@H](C)C[C@H](Cc1ccccc1)NC(=O)c1csc([C@@H](C[C@H](C(C)C)N(C)C(=O)C2(NC(=O)[C@H]3CCCCN3C)CCC2)OC(C)=O)n1
inactive: RPMI-8226 leukemia 13.5% | OVCAR-8 ovarian 27.2% | OVCAR-5 ovarian 24% | OVCAR-4 ovarian 50% | SK-OV-3 ovarian 28.7% | IGROV1 ovarian 23.2% | HS 578T breast 13% | NCI/ADR-RES ovarian 46.5% | T-47D breast 50.1% | BT-549 breast 11.6% | SW-620 colon 23% | MCF7 breast 21.9% | HCC-2998 colon 12.4%
active: MOLT-4 leukemia 5.46% | SR leukemia 5.54% | OVCAR-3 ovarian -6.95% | MDA-MB-435 melanoma -25.3% | HCT-116 colon 3.39% | KM12 colon 5.71%

CCCCCCCC(=O)OCC(=O)[C@]1(O)Cc2c(O)c3c(c(O)c2[C@@H](OC2CC(N)C(O)C(C)O2)C1)C(=O)c1c(OC)cccc1C3=O (stereo not given in full)
active: MOLT-4 leukemia -93.1% | SR leukemia -67.1% | RPMI-8226 leukemia -73.6% | OVCAR-8 ovarian -95% | OVCAR-5 ovarian -73.9% | OVCAR-4 ovarian -72.1% | SK-OV-3 ovarian -58.5% | IGROV1 ovarian -66.8% | OVCAR-3 ovarian -100% | HS 578T breast -59.3% | T-47D breast -69.2% | BT-549 breast -84% | MDA-MB-435 melanoma -80.5% | SW-620 colon -62.5% | MCF7 breast -94.4% | HCT-116 colon -73.4% | HCC-2998 colon -90.1% | KM12 colon -96.2%
inactive: NCI/ADR-RES ovarian 50.7%

CSc1nc(Cl)cc(N2CC2)n1
inactive: MOLT-4 leukemia 108% | SR leukemia 109% | RPMI-8226 leukemia 73.8% | OVCAR-8 ovarian 101% | OVCAR-5 ovarian 111% | OVCAR-4 ovarian 114% | SK-OV-3 ovarian 115% | IGROV1 ovarian 123% | OVCAR-3 ovarian 117% | HS 578T breast 110% | NCI/ADR-RES ovarian 119% | T-47D breast 108% | BT-549 breast 111% | MDA-MB-435 melanoma 116% | SW-620 colon 105% | MCF7 breast 105% | HCT-116 colon 105% | HCC-2998 colon 138% | KM12 colon 111%

CC1=C(CCCNS(C)(=O)=O)C2=C(C)C3(CC3)[C@@](C)(O)C(=O)C2=C1
inactive: MOLT-4 leukemia 90.2% | SR leukemia 92.8% | RPMI-8226 leukemia 97% | HS 578T breast 57.9% | MDA-MB-435 melanoma 11.7% | SW-620 colon 83.3% | MCF7 breast 20.7% | KM12 colon 62.4%
active: OVCAR-8 ovarian 6.9% | OVCAR-5 ovarian 2.82% | OVCAR-4 ovarian -12.1% | SK-OV-3 ovarian -18% | IGROV1 ovarian -2.43% | OVCAR-3 ovarian -12.7% | NCI/ADR-RES ovarian -5.49% | T-47D breast -11.2% | BT-549 breast -31% | HCT-116 colon 1.02% | HCC-2998 colon -43.3%

COc1cc2c(cc1OCCCn1c(-c3ccccn3)nc3ccccc31)N=C[C@@H]1CCCN1C2=O
active: MOLT-4 leukemia 8.22% | SR leukemia 3.55% | RPMI-8226 leukemia -37.5% | OVCAR-5 ovarian 2.58% | IGROV1 ovarian -62.3% | OVCAR-3 ovarian 2.94% | HS 578T breast -2.53% | NCI/ADR-RES ovarian 3.97% | BT-549 breast -17.1% | MDA-MB-435 melanoma -23.6% | SW-620 colon 0.272% | MCF7 breast 1.32% | HCT-116 colon -14.4% | HCC-2998 colon 2.04% | KM12 colon -31.7%
inactive: OVCAR-8 ovarian 25.5% | OVCAR-4 ovarian 15.6% | SK-OV-3 ovarian 30.8% | T-47D breast 35.4%

O=[N+]([O-])c1cc([N+](=O)[O-])c(Nn2c3ccccc3c3ccccc32)c([N+](=O)[O-])c1
active: MOLT-4 leukemia 0.889% | SR leukemia 1.48% | RPMI-8226 leukemia -20.5% | OVCAR-8 ovarian 5.97% | OVCAR-4 ovarian 6.45% | SK-OV-3 ovarian -17.2% | HS 578T breast 5.42% | NCI/ADR-RES ovarian 7.52% | T-47D breast -17.3% | BT-549 breast -27.4% | MDA-MB-435 melanoma 0.936% | MCF7 breast 2.34% | HCT-116 colon -10.1% | HCC-2998 colon 1.54% | KM12 colon 4.34%
inactive: OVCAR-5 ovarian 29.4% | IGROV1 ovarian 22.8% | OVCAR-3 ovarian 12.4% | SW-620 colon 11.1%

CCOC(=O)[C@@H](C)C[C@H](Cc1ccccc1)NC(=O)c1nc([C@@H](C[C@H](C(C)C)N(C)C(=O)[C@@H](NC(=O)[C@H]2CCCCN2C)C(C)C)OC(C)=O)sc1CCOCc1ccccc1
active: MOLT-4 leukemia -2.06% | SR leukemia -36.9% | RPMI-8226 leukemia -32% | OVCAR-8 ovarian -19.3% | OVCAR-5 ovarian 6.59% | SK-OV-3 ovarian -3.36% | IGROV1 ovarian -4.01% | OVCAR-3 ovarian -53% | HS 578T breast -27.9% | NCI/ADR-RES ovarian 1.07% | BT-549 breast -50.9% | MDA-MB-435 melanoma -58.3% | SW-620 colon 6.51% | MCF7 breast 5.53% | HCT-116 colon -33.7% | HCC-2998 colon -59.6% | KM12 colon -39.8%
inactive: OVCAR-4 ovarian 14.9% | T-47D breast 24.7%

[Cl][Hg][c]1cc[c]([Hg][Cl])o1
inactive: MOLT-4 leukemia 14.3% | OVCAR-8 ovarian 65.1% | OVCAR-5 ovarian 122% | OVCAR-4 ovarian 79.6% | SK-OV-3 ovarian 94.9% | IGROV1 ovarian 15.9% | HS 578T breast 55.4% | NCI/ADR-RES ovarian 69.3% | BT-549 breast 14% | MDA-MB-435 melanoma 55.1% | SW-620 colon 12.3% | HCT-116 colon 30.7% | HCC-2998 colon 106% | KM12 colon 76%
active: SR leukemia 6.25% | RPMI-8226 leukemia 1.23% | OVCAR-3 ovarian -1.69% | T-47D breast -7.76% | MCF7 breast -18.6%

COC(=O)[C@@H](C)C[C@H](Cc1ccc2ccccc2c1)NC(=O)c1csc([C@@H](C[C@H](C(C)C)N(C)C(=O)[C@@H](NC(=O)[C@H]2CCCCN2C)C(C)C)OC(C)=O)n1
active: MOLT-4 leukemia -2.64% | SR leukemia 6.75% | BT-549 breast -22.3%
inactive: RPMI-8226 leukemia 23.3% | OVCAR-8 ovarian 37.9% | OVCAR-5 ovarian 77.6% | OVCAR-4 ovarian 53% | SK-OV-3 ovarian 56.5% | IGROV1 ovarian 22.7% | OVCAR-3 ovarian 55.8% | HS 578T breast 40.8% | NCI/ADR-RES ovarian 60.3% | T-47D breast 72.9% | MDA-MB-435 melanoma 19.7% | SW-620 colon 51.2% | MCF7 breast 17% | HCT-116 colon 51.4% | HCC-2998 colon 52.8% | KM12 colon 36.2%

CC(=O)O[C@H](C[C@H](C(C)C)N(C)C(=O)[C@@H](NC(=O)[C@H]1CCCCN1C)C(C)C)c1nc(C(=O)NC2CCC(C(=O)O)CC2)cs1 (stereo not given in full)
inactive: MOLT-4 leukemia 30.9% | SR leukemia 22.3% | RPMI-8226 leukemia 23.8% | OVCAR-8 ovarian 59.9% | OVCAR-5 ovarian 85.7% | OVCAR-4 ovarian 72% | SK-OV-3 ovarian 50.9% | IGROV1 ovarian 52.9% | HS 578T breast 24.2% | NCI/ADR-RES ovarian 96.8% | T-47D breast 50.4% | BT-549 breast 45.6% | SW-620 colon 32.6% | MCF7 breast 18.5% | HCT-116 colon 34.8% | HCC-2998 colon 83.7% | KM12 colon 39.2%
active: OVCAR-3 ovarian 2.22% | MDA-MB-435 melanoma -28.9%

O=C1NC(=O)C(=Cc2ccc(OCCCCC3CCCCC3)c(Cl)c2)C(=O)N1
inactive: MOLT-4 leukemia 96.5% | SR leukemia 106% | RPMI-8226 leukemia 97.7% | OVCAR-8 ovarian 101% | OVCAR-5 ovarian 98.8% | OVCAR-4 ovarian 105% | SK-OV-3 ovarian 99.9% | IGROV1 ovarian 104% | OVCAR-3 ovarian 106% | HS 578T breast 105% | NCI/ADR-RES ovarian 107% | T-47D breast 91.6% | BT-549 breast 95.1% | MDA-MB-435 melanoma 102% | SW-620 colon 98% | MCF7 breast 88.8% | HCT-116 colon 91.3% | HCC-2998 colon 102% | KM12 colon 104%

CN(C)C(=O)Oc1ccccc1-c1ccccc1
inactive: MOLT-4 leukemia 89.9% | SR leukemia 103% | RPMI-8226 leukemia 104% | OVCAR-8 ovarian 100% | OVCAR-5 ovarian 109% | OVCAR-4 ovarian 128% | SK-OV-3 ovarian 100% | IGROV1 ovarian 113% | OVCAR-3 ovarian 108% | HS 578T breast 113% | NCI/ADR-RES ovarian 102% | T-47D breast 93.3% | BT-549 breast 90.7% | MDA-MB-435 melanoma 112% | SW-620 colon 109% | MCF7 breast 105% | HCT-116 colon 111% | HCC-2998 colon 96.1% | KM12 colon 103%

CCOC(=O)[C@@H](C)C[C@H](Cc1ccccc1)NC(=O)c1csc([C@@H](C[C@H](C(C)C)N(C)C(=O)[C@H](CC)NC(=O)[C@H]2CCCCN2C)OC(C)=O)n1
inactive: RPMI-8226 leukemia 19.2% | OVCAR-5 ovarian 31.5% | OVCAR-4 ovarian 37.4% | SK-OV-3 ovarian 20.9% | IGROV1 ovarian 22.6% | T-47D breast 53.1% | SW-620 colon 30.3% | MCF7 breast 18.8%
active: MOLT-4 leukemia 9.18% | SR leukemia 6.66% | OVCAR-8 ovarian 5.75% | OVCAR-3 ovarian -6.1% | HS 578T breast 9.11% | NCI/ADR-RES ovarian 7.74% | BT-549 breast -18.9% | MDA-MB-435 melanoma -35.7% | HCT-116 colon -7.81% | HCC-2998 colon 3.85% | KM12 colon 4.85%

CO[C@H](C(=O)O)[C@@H]1Cc2cc3cc(OC4CC(OC5CC(O)C(O)C(C)O5)C(O)C(C)O4)c(C)c(O)c3c(O)c2C(=O)[C@H]1OC1CC(OC2CC(OC3CC(C)(O)C(O)C(C)O3)C(O)C(C)O2)C(O)C(C)O1 (stereo not given in full)
active: MOLT-4 leukemia 1.78% | RPMI-8226 leukemia 6.67% | HS 578T breast -1.09% | BT-549 breast -41.9% | MDA-MB-435 melanoma 1.21% | MCF7 breast 7.44% | HCT-116 colon 6.04% | HCC-2998 colon -37.8% | KM12 colon 7.07%
inactive: SR leukemia 10.4% | OVCAR-8 ovarian 13.5% | OVCAR-5 ovarian 17.6% | OVCAR-4 ovarian 19.7% | SK-OV-3 ovarian 23.7% | IGROV1 ovarian 35.4% | OVCAR-3 ovarian 10% | NCI/ADR-RES ovarian 74% | T-47D breast 12.8% | SW-620 colon 19.1%

COc1cc(/C=C/[N+](=O)[O-])c([N+](=O)[O-])cc1OC
inactive: SR leukemia 12.6% | OVCAR-8 ovarian 17% | SK-OV-3 ovarian 103% | HS 578T breast 11.8% | NCI/ADR-RES ovarian 13.5% | T-47D breast 16.5% | BT-549 breast 87.3% | MDA-MB-435 melanoma 14% | HCC-2998 colon 86.3% | KM12 colon 18.5%
active: MOLT-4 leukemia 7.83% | RPMI-8226 leukemia 4.37% | OVCAR-5 ovarian -3.45% | OVCAR-4 ovarian 6.43% | IGROV1 ovarian -15.6% | OVCAR-3 ovarian -91.7% | SW-620 colon -57.3% | MCF7 breast 8.83% | HCT-116 colon -62.4%
